Assay outcomes deposited in PubChem by National Center for Advancing Translational Sciences (NCATS).
HTT aggregate: mutant huntingtin aggregation inhibition; PC12 HttQ103-GFP aggregates, Acumen cytometry, 40 h; Potency, µM (doses to about 46.1 µM), inactives show top-dose activity change, negative = inhibition, actives largely listed as inhibitors; actives 1.1% (n = 220,000); AID 1688; active = well fitted curve in the direction sought with a large enough effect; inconclusive = small, poorly fitted or top-dose-only effect, or another doubt; inactive = no such curve, though single readings can be large; an effect the other way counts as inactive or inconclusive; note: potency is the fitted concentration of half-maximal effect; % is set by controls: 0 for no effect and ±100 for the full control effect; nearly all actives have a fitted effect of over 60% in size
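Steps: seed 1500 PC12 HTTQ103-GFP cells/well; add tebufenozide, 100 nM final; add compound titration; add ATPLite reagent; quantify GFP aggregates by laser scanning cytometry.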
HTT cytoprotect: protects HTT-Q103 PC12 cells, measured by ATP | actives 0.14% (n = 230,000) | PC12 HTT-Q103 induced, cytoprotection, ATP luminescence, 40 h | Potency, µM (doses to about 56.4 µM), for inactives: cytoprotection (ATP increase), actives largely listed as activators | AID 1471; active = well fitted curve in the direction sought with a large enough effect; inconclusive = small, poorly fitted or top-dose-only effect, or another doubt; inactive = no such curve, though single readings can be large; an effect the other way counts as inactive or inconclusive; note: potency is the fitted concentration of half-maximal effect; % of control where 0% means no effect; nearly all actives have a fitted effect of over 45% in size
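Rat PC12, Q103 Htt exon1-GFP fusion, ecdysone promoter; tebufenozide inducer 100 nM final; compound titration; qHTS, 1500 cells/well; ATPlite luminescent read.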
CBFb RUNX1 block: inhibitors of human CBF-beta and RUNX1 interaction; Q01196+Q13951; AlphaScreen CBFb-His/RUNX1-biotin binding, biochemical; Potency, µM (doses to about 59.8 µM), without a hit: top-dose activity, negative = inhibition, actives largely listed as inhibitors; 230,000 tested, under 10 active; active = well fitted curve in the direction sought with a large enough effect; inconclusive = small, poorly fitted or top-dose-only effect, or another doubt; inactive = no such curve, though single readings can be large; an effect the other way counts as inactive or inconclusive; note: % of control where 0% means no effect
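CBFb-His/RUNX1-biotin, 30 nM each, preincubated 20 min RT; compound 15 min RT; Ni + streptavidin beads 50 ng each, 90 min RT; AlphaScreen read.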
HPGD inh: inhibitors of human 15-hydroxyprostaglandin dehydrogenase (HPGD); P15428; purified HPGD, NADH fluorescence kinetic, PGE2 substrate; Potency, µM, for inactives: at the top dose activity change, negative = inhibition, hits mostly inhibitors; actives 4.3% (n = 150,000); note: potency is the fitted concentration of half-maximal effect; % is set by controls: 0 for no effect and ±100 for the full control effect
Target sequence (P15428 whole entry, looked up): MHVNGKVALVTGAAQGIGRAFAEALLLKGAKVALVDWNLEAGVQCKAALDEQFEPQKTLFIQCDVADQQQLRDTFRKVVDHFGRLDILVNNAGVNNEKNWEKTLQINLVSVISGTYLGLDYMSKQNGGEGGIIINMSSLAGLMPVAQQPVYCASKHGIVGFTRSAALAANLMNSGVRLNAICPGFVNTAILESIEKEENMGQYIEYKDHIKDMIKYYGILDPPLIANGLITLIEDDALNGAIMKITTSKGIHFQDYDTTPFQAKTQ
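NADH formation kinetics: reaction with 30 uM PGE2 and 1 mM NAD+ (final), 20 nM enzyme, Tris-HCl pH 8 with Tween 20, after 15 min compound preincubation at room temperature. Fluorescence change, last versus first of five reads.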
JMJD2E inh: JMJD2E (human) inhibition | B2RXH2 | JMJD2E catalytic domain, FDH-coupled NADH fluorescence (FDH is formaldehyde dehydrogenase) | Potency, µM (series often up to 57.1 µM), without a hit: at the highest dose activity change, negative = inhibition, actives largely listed as inhibitors | actives 1.6% (n = 230,000) | AID 2147;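 note: potency is the fitted concentration of half-maximal effect; 0% = wells with enzyme and -100% = buffer wells without enzyme; nearly all actives have a fitted effect of over 50% in size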
ALDH1A1 block: blocks purified human ALDH1A1 activity; P00352; Purified ALDH1A1, NADH fluorescence, propionaldehyde substrate; Potency, µM (top dose mostly 75.3 µM), without a hit: top-dose activity, negative = inhibition, most hits filed as inhibitors; actives 7.3% (n = 220,000);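 note: potency is the fitted concentration of half-maximal effect; plate controls were no enzyme wells and a reference inhibitor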
Target sequence (P00352 whole entry, looked up): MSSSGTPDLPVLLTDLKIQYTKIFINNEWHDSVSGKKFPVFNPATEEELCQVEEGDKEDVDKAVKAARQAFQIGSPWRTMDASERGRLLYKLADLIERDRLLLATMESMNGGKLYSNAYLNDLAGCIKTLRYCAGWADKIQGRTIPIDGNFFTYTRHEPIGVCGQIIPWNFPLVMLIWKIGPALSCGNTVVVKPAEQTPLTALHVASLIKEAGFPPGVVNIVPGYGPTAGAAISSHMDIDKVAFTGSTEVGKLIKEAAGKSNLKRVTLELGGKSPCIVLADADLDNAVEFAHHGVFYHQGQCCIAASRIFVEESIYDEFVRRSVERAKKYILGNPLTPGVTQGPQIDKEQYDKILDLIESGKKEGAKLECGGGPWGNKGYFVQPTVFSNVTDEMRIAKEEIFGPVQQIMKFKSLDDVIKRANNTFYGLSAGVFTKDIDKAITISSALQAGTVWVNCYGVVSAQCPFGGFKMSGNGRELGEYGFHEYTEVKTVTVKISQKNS
The depositor's hits bear a star; i = inactive; ? = inconclusive; · = not tested or not shown; [ ] = remark or other dose. An excerpt weighted towards active compounds, which were near 9.8% of everything screened. Unless noted, calls come from the whole dose curve; as a rule, active = well fitted inhibition curve with a large enough effect (not every such curve was filed as active); inconclusive = small, poorly fitted or top-dose-only effect, or another doubt; inactive = no such curve, though single readings can be large or run the other way.

SMILES	HTT aggregate	HTT cytoprotect	CBFb RUNX1 block	HPGD inh	JMJD2E inh	ALDH1A1 block
CC(C)(S)[C@@H](N)C(=O)O	19.3%	?	?	-4.6%	2.24µM*	?
CCS(=O)(=O)N1CCC(C(=O)c2ccc(Cl)cc2)CC1	7.2%	-7.2%[10 µM]	-3.3%	-16.8%	-1.2%	-17.2%
COc1cccc(NC(=S)N(CCCN2CCC(C)CC2)Cc2cccs2)c1	2.4%	-22.6%	3.6%	·	0.2%	-2.6%
Cc1nnc2ccc(-c3cccc(NS(C)(=O)=O)c3)nn12	4.5%	-34.6%	-17.8%	·	?	-5.2%
O=C(CCN1CCN(CC(=O)Nc2ccccc2F)CC1)Nc1ccccc1F	7.3%	-5.3%	0.4%	-0.5%	-2.8%	?
Cc1ccccc1-n1c(SCC(=O)Nc2ccccc2)nc2nc3c(cc2c1=O)CCCC3	-18.6%	-4.0%[10 µM]	0.3%	-5.9%	?	7.94µM*
COc1ccccc1NC(=O)CC1Nc2ccccc2NC1=O (stereo unspecified)	-26.6%	-3.1%[0.074 µM]	?	?	?	28.2µM*
O=[N+]([O-])c1cc(Br)c(O)c(/C=N/Nc2nnnn2-c2cccc3ccccc23)c1	?	4.6%	?	?	?	17.8µM*
O=C(O)C1C2C=CC(C2)C1C(=O)NCc1ccco1 (stereo unspecified)	8.3%	-24.0%	7.5%	·	-11.9%	-0.4%
COc1ccc(C2=CC(c3cc(OC)c(OC)c(OC)c3)NC(=S)N2)cc1 (stereo unspecified)	-0.4%	-17.4%	-4.9%	-17.5%	3.2%	-14.3%
COc1cc(/C=C2\SC(c3ccc(C)cc3)=NC2=O)cc(OC)c1O	20.8%	9.3%[10 µM]	-19.0%	22.4µM*	?	?
CCOC(=O)c1oc2ccccc2c1CN1CCN(c2ccccc2)CC1	?	16.5%	-6.4%	-3.7%	-7.7%	-15.7%
Cc1ccc(N(CC(N)=O)C2SC(=O)N(Cc3cccc(C(=O)O)c3)C2=O)cc1 (stereo unspecified)	-5.8%	21.6%	-19.0%	-9.4%	6.7%	20µM*
O=C1CCSc2ccc(Cl)cc2N1Cc1cccc(Cl)c1	22.4µM*	-4.6%[10 µM]	?	-15.1%	-0.9%	?
Nc1nc(-c2ccccc2)c(-c2ccccc2)c(-c2nc(N)nc(-c3ccccc3)c2-c2ccccc2)n1	·	-7.7%[10 µM]	·	-1.3%	·	6.3%[13.5 µM]
N#CC(C#N)=C(N)/C(C#N)=C/c1ccc2[nH]ccc2c1	·	-8.1%	0.8%	·	·	12.6µM*
NS(=O)(=O)c1ccc(NNC(=O)c2ccc(F)cc2F)cc1	-17.9%[9.22 µM]	-8.5%[10 µM]	17.6%	·	4.4%	·
Cc1cc(NC(=O)CSc2nncn2N)no1	-3.7%	6.3%	6.0%	·	9.1%	0.2%
Cc1ccc(C(=O)NCc2ccccn2)c(Cl)c1	7.6%	-23.2%	-1.4%	14.1µM*	-1.9%	9.2%
C=CCC1Cc2c(cccc2[N+](=O)[O-])C(CC=C)N1 (stereo unspecified)	0.0%[9.22 µM]	9.4%[10 µM]	4.5%	·	-2.5%	15.8µM*
CCCCC(=O)Nc1c(C)cc(C)cc1Cl	12.6%[9.22 µM]	22.2%	-6.1%	35.5µM*	-2.9%	-8.9%
O=C(NC(NC(=S)Nc1c(Cl)cc(Cl)cc1Cl)C(Cl)(Cl)Cl)OCc1ccccc1 (stereo unspecified)	-22.4%	7.4%[10 µM]	-2.9%	-7.7%	0.9%	3.55µM*
COc1cccc(C2C(C#N)=C(N)Oc3c2oc(CO)cc3=O)c1 (stereo unspecified)	26.4%	4.8%[10 µM]	-5.5%	-15.6%	-9.9%	8.3%
CC1CN(C(=O)COC(=O)c2ccc(Cl)nc2)CC(C)O1 (stereo unspecified)	17.5%	-23.8%	16.8%	·	3.3%	-3.5%
S=C1NC2=C(CCCC2=C2SCCS2)C(c2ccccc2)N1 (stereo unspecified)	3.2%	-26.4%	-28.5%	·	-7.6%	0.355µM*
SMILES	HTT aggregate	HTT cytoprotect	CBFb RUNX1 block	HPGD inh	JMJD2E inh	ALDH1A1 block
O=C(O)c1cccc(-n2cccc2/C=C2/NC(=O)N(Cc3ccccc3F)C2=O)c1	26.9%	·	?	·	-29.1%	14.1µM*
CCOCCCNC(=O)/C(C#N)=C/c1ccc([N+](=O)[O-])o1	-34.3%[9.22 µM]	-17.4%[10 µM]	2.3%	·	34.9%	3.98µM*
Cc1ccc(CN2CCN(Cc3ccc(-n4cccn4)cc3C)CC2CCO)cc1 (stereo unspecified)	-9.7%[9.22 µM]	-0.8%[10 µM]	6.8%	·	2.9%	0.4%
Cc1ccc(Cl)cc1Nc1nc(-c2sc(NC(=O)c3ccco3)nc2C)cs1	-11.8%	-54.8%	-5.9%	-22.9%	25.1µM*	?
Cc1ccc(-n2cccc2C(=O)NS(=O)(=O)c2ccc(C)cc2)cc1	5.8%[9.22 µM]	13.5%[10 µM]	0.9%	·	-0.6%	·
Cc1ccccc1-n1nnnc1SCC(=O)N(C)C1CCS(=O)(=O)C1 (stereo unspecified)	-4.5%	-1.4%	-3.4%	·	-1.1%	11.2µM*
Cn1c(N)c(N=Nc2ccc(S(N)(=O)=O)cc2)c(=O)n(C)c1=O	-16.9%[9.22 µM]	15.2%[10 µM]	-3.5%	-8.4%	-0.8%	10.3%[13.5 µM]
CCc1ccccc1N1CC23C=CC(O2)C(C(=O)OCC(C)C)C3C1=O (stereo unspecified)	4.9%	-1.8%	0.3%	-8.8%	2.3%	6.9%
COc1ccc(S(=O)(=O)NCC2CCCN(C(=O)c3cccnc3)C2)cc1 (stereo unspecified)	10.3%[9.22 µM]	19.7%[10 µM]	1.2%	·	-4.3%	?
CC(C)C(c1nnnn1Cc1cccs1)N1CCN(C(=O)c2ccco2)CC1 (stereo unspecified)	?	-78.9%[10 µM]	5.4%	·	i	11.5%
CC(=O)c1c(C)[nH]c(C(=O)N2CCc3ccccc3C2)c1C	-2.6%	-15.0%	7.6%	17.8µM*	6.6%	0.2%
COc1ccc(/C(C)=C2\SC(=S)N(CCC(=O)O)C2=O)cc1	10.1%	11.2%	-3.3%	-27.0%	-1.7%	-8.7%
CC(=O)c1ccc(-n2c(CCC(=O)O)ccc2-c2cccs2)cc1	-5.2%	-45.5%	-0.7%	-17.8%	?	3.55µM*
CC(=O)N1CCC(=NNc2ccc(S(=O)(=O)N3CCOCC3)cc2[N+](=O)[O-])CC1	-6.5%	8.8%[10 µM]	5.8%	-10.7%	-7.5%	-0.4%
CCC(=O)OC1c2ccccc2C(=O)N1Cc1ccccc1 (stereo unspecified)	-3.5%	5.9%	0.0%	-11.3%	2.5%	-8.5%
CCN1C(=O)c2cccc3c(NC(=O)c4ccccc4)ccc1c23	?	-5.9%[10 µM]	-1.8%	-9.7%	-3.9%	?
